# Bioassay records deposited in PubChem by The Scripps Research Institute Molecular Screening Center.
# rCAG RNA binder: binders of r(CAG) RNA repeats, primary screen, biochemical, fluorescence | r(CAG) RNA repeat, TO-PRO-1 dye displacement fluorescence | inhibition, % at 3 µM | 370,000 compounds, 1.3% hits | AID 651821, 2012;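 active means inhibition above the plate cutoff, the mean of all test compounds on that plate plus 3 SD, cut at about 35% in these data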;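 further: 0% = DMSO alone and 100% = 100 µM mitoxantrone as full dye displacement; higher means more dye released from RNA so lower well fluorescence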
# PAFAH1B3 FP inh: PAFAH1B3 enzyme inhibitors, primary screen, biochemical, fluorescence polarization, human; Platelet-activating factor acetylhydrolase IB subunit alpha1 (Homo sapiens), Q15102; recombinant PAFAH1B3, FP-rhodamine probe; inhibition, % at 3.39 µM; 340,000 compounds, 0.28% hits; AID 492972, 2010;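 active means inhibition above the screen-wide average of all tested compounds plus 3 SD, cut at about 25% in these data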;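 further: 0% = enzyme with DMSO only and 100% = wells lacking PAFAH1B3 protein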
# Target sequence (Q15102 whole entry, looked up): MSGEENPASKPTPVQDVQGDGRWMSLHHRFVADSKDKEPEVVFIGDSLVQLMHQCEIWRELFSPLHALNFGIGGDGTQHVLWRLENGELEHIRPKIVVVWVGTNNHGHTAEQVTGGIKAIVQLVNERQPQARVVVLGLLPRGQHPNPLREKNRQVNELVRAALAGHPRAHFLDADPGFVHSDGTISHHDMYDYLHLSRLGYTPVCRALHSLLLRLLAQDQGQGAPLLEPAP
# EBNA-1 inh: EBNA-1 DNA-binding inhibitors, primary screen, biochemical, fluorescence polarization | inhibition, % at 14.8 µM | 300,000 compounds, 0.34% hits; in the data active means inhibition above about 28%
# PAFAH1B2 inh: PAFAH1B2 enzyme inhibitors, primary screen, biochemical, fluorescence polarization, human. Platelet-activating factor acetylhydrolase IB subunit alpha2 (Homo sapiens), P68402. AID 492953, 2010. recombinant PAFAH1B2, FP-rhodamine activity probe. inhibition, % at 3.39 µM. 340,000 compounds, 1.2% hits;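 active means inhibition above the mean of all tested compounds plus 3 SD, cut at about 24% in these data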;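 further: 0% = enzyme with DMSO and 100% = wells lacking PAFAH1B2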
# Target sequence (P68402 whole entry, looked up): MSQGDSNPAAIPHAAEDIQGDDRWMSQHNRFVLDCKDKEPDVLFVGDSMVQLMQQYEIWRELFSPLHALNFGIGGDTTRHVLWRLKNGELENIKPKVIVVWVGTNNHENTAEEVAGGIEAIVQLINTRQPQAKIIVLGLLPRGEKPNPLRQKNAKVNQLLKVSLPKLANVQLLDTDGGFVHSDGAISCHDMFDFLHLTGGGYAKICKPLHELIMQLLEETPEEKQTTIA
# PAFAH2 inh: PAFAH2 enzyme inhibitors, primary screen, biochemical, fluorescence polarization, human | 340,000 compounds, 0.99% hits | Platelet-activating factor acetylhydrolase 2, cytoplasmic (Homo sapiens), Q99487 | recombinant PAFAH2, FP-rhodamine activity probe | inhibition, % at 3.39 µM;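 active means inhibition above the mean over all tested compounds plus 3 SD, cut at about 30% in these data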;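 further: inhibitors block probe labeling of enzyme so polarization drops; 0% = enzyme with DMSO and 100% = wells lacking PAFAH2 protein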
# ZTA counter: counter-screen for EBNA-1 inhibitors: inhibitors of Epstein-Barr virus ZTA; AID 2234; ZTA-DNA binding, fluorescence polarization; P03206; 320,000 compounds, 0.15% hits; inhibition, % at 11 µM; in the data active means inhibition above about 33%
# Starred values were filed as active, the others as inactive; / = no result given. Hits are enriched below; roughly 2.9% of the tested compounds scored in any of these assays.
SMILES,rCAG RNA binder,PAFAH1B3 FP inh,EBNA-1 inh,PAFAH1B2 inh,PAFAH2 inh,ZTA counter
N#CC1(NC(=O)COC(=O)c2cc(O)c3ccccc3c2O)CCCCC1,/,49.8*,-3.9,15.7,21.0,-0.5
CCCCc1cc(=O)oc2c3c(cc(OCC(=O)NCCCO)c12)OC(C)(C)CC3,-8.0,-1.6,16.4,7.7,43.0*,3.1
N#Cc1c(NC(=O)C2CC(c3ccccc3O)=NO2)sc2c1CCC2 (stereo unspecified),13.7,10.5,34.2*,1.6,4.6,-6.0
CCCCOC(=O)c1ccc(NC(C)=O)cc1,-4.3,9.3,-15.6,-4.0,-3.1,-0.6
CCOC(=O)N(C)[C@H]1C[C@H]2c3[nH]c4c(-c5ccc6c(c5)OCO6)cccc4c3CCN2C(=O)[C@H]1[C@H](C)O,8.9,/,/,/,/,/
CCOC(=O)C1=C(COC(=O)c2ccc([N+](=O)[O-])s2)NC(=O)NC1C (stereo unspecified),2.9,51.6*,/,11.0,35.9*,/
C#CCOCCOCCOCCNc1nc(N2CCN(C(=O)CCCCCCCCCCNC(=O)[C@H](CO)n3cc(CCCCCN)nn3)CC2)nc(N2CCN(C(=O)CCCCCCCCCCNC(=O)[C@H](CCCN=C(N)N)n3cc(C[C@@H](C)CC)nn3)CC2)n1,/,/,12.8,/,/,105.3*
COc1cccc2c1C(=O)c1c(O)c3c(c(O)c1C2=O)CC(O)(C(C)=O)CC3OC1CC(O)C(O)C(C)O1 (stereo unspecified),-15.9,52.0*,/,65.3*,68.2*,/
CCc1ccc(NC(=O)c2ccccc2NC(=O)C2CCCO2)cc1 (stereo unspecified),-2.2,-3.3,1.0,2.1,-5.5,5.6
Cc1cccc(C2C3=C(Nc4[nH]n(-c5ccccc5)c(=O)c42)c2ccccc2C3=O)c1 (stereo unspecified),68.1*,20.6,/,51.6*,62.4*,/
Cc1ccc(CNS(=O)(=O)c2ccc3c(c2)NC(=O)CO3)cc1,0.1,10.4,-3.7,26.0*,-8.5,10.6
COc1ccc(CN2C(=O)CN(S(C)(=O)=O)CC2(C)C(=O)NC(C)C)cc1 (stereo unspecified),1.8,/,/,/,/,/
O=C(Nc1cccc(-c2csc(Nc3ccc(Cl)cc3)n2)c1)c1cccc(C(F)(F)F)c1,40.1*,5.9,-3.2,0.8,-6.0,7.2
Cc1cc(C)cc(C(=O)OCC(=O)Nc2cccc(S(=O)(=O)NC3=NCCCCC3)c2)c1,-1.3,-4.6,0.8,2.0,12.2,-11.7
COC(=O)c1cc(-c2ccc(C)cc2)c(=O)n2c1CCC2,4.5,/,/,/,/,/
CCOC(=O)C1(CCOc2ccccc2)CCN(C(=O)CCSC)CC1,-8.5,4.0,-0.9,3.9,2.0,36.8*
COc1cccc(C(=O)Nc2nnc(S(=O)(=O)N(C)Cc3ccccc3)s2)c1,20.8,-3.5,7.6,-2.3,21.1,7.0
O=C(NC(NC(=S)Nc1ccccc1Cl)C(Cl)(Cl)Cl)c1cccc(Cl)c1 (stereo unspecified),18.1,-41.2,4.7,-16.0,-39.5,-0.8
O=S(c1ccccc1O)S(=O)c1ccccc1O (stereo unspecified),72.3*,14.0,/,8.9,26.8,/
O=C(COC(=O)C1=COCCO1)Nc1ccccc1Oc1ccccc1,0.1,-1.8,-1.3,3.6,8.1,12.9
COc1cc(NS(=O)(=O)c2ccc(NC(C)=O)cc2)nc(OC)n1,-0.4,0.9,6.5,1.9,1.9,-1.4
COC(=O)[C@]12C[C@H](CC(=O)NCCCN3CCCC3=O)C(=O)N(Cc3ccco3)C1=C[C@H](C(C)(C)C)O[C@@H]2C,-2.9,/,/,/,/,/
O=C(NNc1nc2c(F)cccc2s1)c1ccc(F)cc1,3.0,8.1,-4.2,2.9,1.1,-2.0
Cc1ccc(OCCC(=O)OCC(=O)NC2CCCC(C)C2C)cc1 (stereo unspecified),-0.6,5.3,/,33.6*,-3.2,/
O=C(N/C(=C/c1cccc([N+](=O)[O-])c1)C(=O)N1CCCCCC1)c1ccco1,-9.2,1.4,-1.4,-2.8,5.1,-0.9
SMILES,rCAG RNA binder,PAFAH1B3 FP inh,EBNA-1 inh,PAFAH1B2 inh,PAFAH2 inh,ZTA counter
Cc1ccc(NC(=O)/C(C#N)=C(\N)C(Cl)(Cl)Cl)nc1,/,42.6*,-8.3,44.9*,41.0*,-15.0
O=C(C1CCCN1S(=O)(=O)c1ccc([N+](=O)[O-])cc1)N1CCN(c2ccccc2)CC1 (stereo unspecified),3.9,/,/,/,/,/
COC(=O)[C@]12C[C@H](CC(=O)N3CCCCC3)C(=O)N(CCc3ccc(OC)c(OC)c3)C1=C[C@H](C(C)C)O[C@@H]2C1CC1,0.0,/,/,/,/,/
O=C(Nc1cccc(O)c1)c1ccc2c(c1)C(=O)N(Cc1ccco1)C2=O,9.3,4.4,-1.1,-5.5,-8.8,-2.4
C=CCOc1c(/C=N\NC(N)=O)cccc1OC,-2.9,9.8,-7.6,8.0,-1.3,-2.6
Oc1oc(-c2ccco2)nc1C=Nc1ccccc1,-2.6,6.0,-6.2,0.5,79.6*,3.9
COc1ccccc1NC(=O)COC(=O)c1ccc([N+](=O)[O-])s1,0.5,26.0*,3.0,11.6,38.4*,-3.9
O=C(OCc1cn(Cc2ccc(F)cc2)nn1)N1CCCC1,0.6,/,/,/,/,/
Cc1ccsc1/C=N/N=C/c1sccc1C,-4.0,7.4,-5.5,3.8,0.7,15.0
CC1CCN(S(=O)(=O)c2ccc(Cl)s2)CC1,2.8,8.3,/,25.4*,-6.5,/
Cc1ccc(S(=O)(=O)NN2C(=O)/C(=C/c3ccc(F)cc3)SC2=S)cc1,25.6,5.8,5.5,9.7,6.0,1.5
CN1CCN(S(=O)(=O)c2cccc(C(=O)Nc3cc(C(N)=O)cc(C(N)=O)c3)c2)CC1,-1.8,3.0,-2.4,25.1*,3.3,-19.6
CC1CCC(NC(=O)C2CCC(CNS(=O)(=O)c3ccccc3)CC2)CC1 (stereo unspecified),-3.5,4.8,/,3.9,-0.3,/
O=S(=O)(c1ccc(F)cc1)N1CCN(CCc2ccccc2)CC1,-1.3,-0.7,-8.8,4.6,-4.1,-14.0
O=C(Nc1ccccc1)Nc1c(-c2ccc(F)cc2)nc2ncccn12,2.2,/,/,/,/,/
CC1CCN(S(=O)(=O)c2cccc(C(=O)N(Cc3ccccc3)c3ccccn3)c2)CC1,-3.5,4.6,-3.5,24.6*,2.8,15.2
O=C(O)c1ccc(N=Cc2nc(-c3ccco3)oc2O)cc1,1.1,-1.1,-2.7,5.5,82.4*,3.1
O=C1N[C@@H](Cc2ccccc2)COC(=O)[C@@H](Cc2ccc(F)cc2)CC/C=C/C[C@@H]1CC(=O)N(CCO)Cc1ccccc1,6.6,4.2,/,25.9*,14.9,/
COc1ccc(NS(=O)(=O)c2ccc(NS(=O)(=O)c3ccc(C)cc3)cc2)nn1,4.5,11.4,9.4,24.3*,5.8,4.6
O=C1C[C@@H](c2ccccc2)N=C2N(CC3CC3)C/C(=C/c3ccccc3)N12,4.1,/,/,/,/,/
O=c1ccc(NS(=O)(=O)c2ccc(Cl)cc2)cn1Cc1ccc(Cl)c(Cl)c1,32.0,3.9,1.8,27.7*,13.1,7.3
Cc1ccc(NS(=O)(=O)c2cccc(C(=O)O)c2)c(C)c1,0.0,-7.7,9.4,24.3*,3.5,13.3
CCc1ccc2nc(N3C(=O)C(O)=C(C(=O)c4ccco4)C3c3cccs3)sc2c1 (stereo unspecified),/,-5.7,5.2,-1.3,21.8,6.4
